High-throughput results (PubChem)
A selection: hits, their analogues and other compounds. The true share with any hit is near 2.3%.
ROS inducer – inducers of reactive oxygen species in cancer cells. U2OS ROS induction, H2DCF-DA fluorescence. ROS induction (% of piperlongumine), % at 10 µM. AID 624156. hit rate 2% among 46,000; in the data active = ROS induction above about 79%, passing the limit was not always enough;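 also: 0% = DMSO vehicle median and 100% = reference compound median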
PD-1 reverse act – reversal of PD-1 mediated T-cell inhibition; activation, % (test concentration not listed); primary human CD4 T cells, PD-L1 beads, CellTiter-Glo 96 h; 29,000 tested, under 10 active; call rule not given here;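 also: 0% = median vehicle wells and 100% = positive control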
YB-1 expr inh – YB-1 expression inhibition; U2OS, qRT-PCR YB-1 vs CDIP delta delta Cp, 16 h; hits give high values; zero = DMSO, each unit about twofold; delta delta Cp (YB-1 minus CDIP) (no concentration beside the values); hit rate 0.37% among 30,000; AID 434959;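 active = delta delta Cp rounded down to an integer at or above 3, about 3 SD of DMSO wells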;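 also: higher means less YB-1 transcript or more CDIP transcript relative to DMSO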
The depositor's hits bear a star; ? = inconclusive; nt = not tested or not shown.

SMILES	ROS inducer	PD-1 reverse act	YB-1 expr inh
O=C(NO)c1ccc(C(=O)N/N=C/c2ccccc2[N+](=O)[O-])cc1	1	nt	0.95
C[C@@H]1CCCCO[C@H](CN(C)CC2CCCCC2)[C@@H](C)CN([C@H](C)CO)C(=O)c2cc(NC(=O)Nc3ccc(C(F)(F)F)cc3)ccc2O1	95*	-14	-0.26
N#Cc1c(-c2ccco2)cc(-c2ccccc2)nc1SCCN1C(=O)c2ccccc2C1=O	-3	nt	nt
C[C@@H]1CCCCO[C@H](CN(C)Cc2ccccc2)[C@@H](C)CN([C@H](C)CO)C(=O)c2cc(NC(=O)Nc3ccc(C(F)(F)F)cc3)ccc2O1	10	nt	-0.52
CCn1c(C(=O)N2CCCC(C(=O)N3CCN(c4cccc(C)c4C)CC3)C2)cc2sccc21 (stereo not given)	14	nt	nt
Cc1ccc(N(Cc2ccco2)C(=O)c2cccc(S(=O)(=O)N(C)C)c2)cc1	138*	-2	nt
CC1=C(c2ccc(C)cc2)S(=O)(=O)NC1=NC1CCN(Cc2ccccc2)CC1	5	nt	nt
C[C@H]1CN([C@@H](C)CO)C(=O)c2cc(NC(=O)CCCN(C)C)ccc2O[C@@H]1CN(C)CC1CCCCC1	-10	1	-0.068
CCOC(=O)CSc1nc(Nc2ccc(OC)cc2)c2cnc(N(CC)CC)nc2n1	?	-5	0.2
CCOC(=O)c1c(N)sc2c1CCC(Sc1ccccc1)C2=O (stereo not given)	-5	0	0.28
C[C@@H]1CN([C@@H](C)CO)C(=O)c2cccc(NC(=O)c3nc4ccccc4s3)c2O[C@H]1CN(C)S(=O)(=O)c1ccc(Cl)cc1	80*	-3	-0.055
COc1ccc(NC(=O)N(C)C[C@@H]2Oc3ccc(NC(=O)Cc4ccccc4)cc3CC(=O)N([C@@H](C)CO)C[C@@H]2C)cc1	-7	-1	-0.027
Cc1nc2cc(NC(=O)NCc3ccco3)ccc2n1C	100*	2	nt
CC(=O)[C@@]1(O)CCC2C3CCC4=CC(=O)CC[C@]4(C)C3CC[C@@]21C (stereo not given in full)	155*	nt	-0.061
CC(=O)O[C@@H]1[C@@H](O)[C@H](C)O[C@@H](O[C@H]2[C@@H]3C=CO[C@@H](O[C@@H]4O[C@H](CO)[C@@H](O)[C@H](O)[C@H]4O)[C@@H]3[C@@]3(CO)O[C@@H]23)[C@@H]1OC(=O)/C=C/c1ccc(O)cc1	73	-1	0.053
Cc1ccc2nc(-c3ccncc3)cc(-c3ccccc3)c2c1	88*	nt	nt
C[C@@H]1O[C@@H](Oc2cc(O)c3c(=O)c(-c4ccc(O)cc4)coc3c2)[C@H](O)[C@H](O)[C@H]1O	7	1	3.9*
O=C(CCn1nc(-c2ccccc2)ccc1=O)NC1CC1	2	nt	nt
COc1ccc(NC(=O)Nc2cccc3c2O[C@H](CN(C)S(C)(=O)=O)[C@H](C)CN([C@@H](C)CO)C3=O)cc1	-7	-1	-0.31
c1ccc(-c2cnc(SCc3nc4ccccc4[nH]3)[nH]2)cc1	0	2	nt
Cc1ccc(-c2nnc(-n3cnc4cc(C)c(C)cc43)c3ccccc23)cc1	28	1	3.8*
COc1ccc(S(=O)(=O)N(C)C[C@@H]2OCCCC[C@@H](C)Oc3ccc(NC(=O)NC4CCCCC4)cc3C(=O)N([C@H](C)CO)C[C@@H]2C)cc1	140*	0	-0.0028
C=C1C(=O)O[C@@H]2C3=C(C)CC[C@]34O[C@@H](C[C@@H]4C)[C@H]12	6	-13	-0.25
Cc1ccc(S(=O)(=O)N(C)C[C@@H]2OCCCC[C@@H](C)Oc3ccc(NS(=O)(=O)c4ccc(Cl)cc4)cc3C(=O)N([C@H](C)CO)C[C@@H]2C)cc1	111*	0	-0.68
O=C(c1ccccc1)C(c1ccccc1)n1nnc2ccccc21 (stereo not given)	-18	2	nt
SMILES	ROS inducer	PD-1 reverse act	YB-1 expr inh
CC(C)(C)c1cc(-c2cccs2)c(C#N)c(SCC(=O)Oc2ccccc2)n1	16	-32	-0.36
C[C@H]1CN([C@@H](C)CO)C(=O)Cc2cc(NC(=O)Nc3ccc(C(F)(F)F)cc3)ccc2O[C@@H]1CN(C)CC1CCCCC1	0	1	-0.19
C=C1C(=O)O[C@H]2C1[C@H](OC(=O)/C(C)=C/CO)C/C(C)=C\CC[C@@]1(C)OC21 (stereo not given in full)	72	-28	0.13
CC(C)CCNc1cc(C(C)C)c(C#N)c2nc3ccccc3n12	197*	nt	nt
Cc1ccnc(SCC(=O)Nc2ccc(Br)cc2F)n1	-12	0	nt
C[C@H]1CN([C@@H](C)CO)C(=O)Cc2cc(NC(=O)CCCN(C)C)ccc2O[C@@H]1CN(C)CC1CCCCC1	5	nt	0.23
N#Cc1ccc(CSc2nc(-c3cccs3)c3c(c2C(=O)O)CCCC3)cc1	23	4	0.35
COc1cc2oc(-c3ccc(O)cc3)cc(=O)c2c(O)c1OC	63	-2	-0.056
CS(=O)(=O)N(CC(=O)Nc1ccc(Br)cc1F)c1ccc(Cl)c(Cl)c1	-7	-1	nt
CCOC(=O)c1ccc(NC(=O)Cn2c(=O)oc3ccccc32)cc1	-21	1	nt
C[C@@H]1CCCCO[C@@H](CN(C)C(=O)CCCN(C)C)[C@@H](C)CN([C@H](C)CO)C(=O)c2cc(NS(=O)(=O)c3ccccc3)ccc2O1	-7	1	-0.018
COc1cc(NC(=O)c2ccc(CSC3CCCCC3)cc2)cc(OC)c1OC	135*	nt	nt
CCCN(CCC)S(=O)(=O)c1ccc(C(=O)Nc2cccc(SC)c2)cc1	-3	1	0.16
COC(=O)c1cc2oc3ccccc3c2n1Cc1nc(-c2ccccc2)oc1C	-7	nt	nt
C[C@@H]1CCCCO[C@@H](CN(C)S(=O)(=O)c2cn(C)cn2)[C@@H](C)CN([C@H](C)CO)C(=O)c2cc(NC(=O)C3CCCCC3)ccc2O1	126*	-1	-0.68
CC1CCCC(NC(=O)c2ccc3c(SCC(=O)O)c4c(nc3c2)CCC4)C1C (stereo not given)	-9	nt	nt
Cc1nc2c(C(=O)NCC3CCCO3)cnn2c(C)c1Cc1ccccc1Cl (stereo not given)	39	nt	nt
C=C(C)[C@@H]1CC=C(/C=N/NC(=O)CCCCCCC(=O)Nc2ccccc2O)CC1	13	nt	0.4
COc1cccc2c1C(=O)c1c(O)c3c(c(O)c1C2=O)C[C@@](O)(C(C)=O)C[C@@H]3O[C@H]1C[C@H](N)[C@H](O)[C@H](C)O1	141*	nt	2.9
COc1ccc(SC(=O)c2cc(C)n(Cc3c(Cl)cccc3Cl)n2)cc1	21	0	-0.08
CCOC(=O)CSc1nc(Nc2ccccc2)c2cnc(N3CCOCC3)nc2n1	150*	-3	0.02
COc1ccc(CNCc2ccc(C)cc2)cc1	1	nt	nt
C[C@@H]1CCCCO[C@@H](CN(C)C(=O)Nc2ccccc2)[C@@H](C)CN([C@H](C)CO)C(=O)c2cc(NC(=O)CCC(F)(F)F)ccc2O1	95*	0	-0.41
CC(C)NC(=O)N(C)C[C@H]1Oc2ccc(N(C)C)cc2CC(=O)N([C@@H](C)CO)C[C@@H]1C	-5	1	0.1
Cc1ccc2c(c1)c1nnc(SCCN3CCOCC3)nc1n2Cc1ccccc1	113*	-9	nt
C[C@@H]1CCCCO[C@@H](CN(C)C)[C@@H](C)CN([C@H](C)CO)C(=O)c2cc(NS(=O)(=O)c3ccc(F)cc3)ccc2O1	-5	nt	0.19
Cc1c2c(nc3c(C(=O)NC4CCCC(C)C4C)cnn13)CCCC2 (stereo not given)	90*	nt	nt
